Out of some 330,000 compounds screened, about 7,700 (2.3%) were called active. Entries that show only a call come without a potency. Another 26% or so got no clear call; they are omitted. Calls come from the whole dose curve; as a rule, active = well fitted inhibition curve with a large enough effect; inconclusive = small, poorly fitted or top-dose-only effect, or effect the other way; inactive = flat fitted curve, though single readings scatter. Only a selection was taken, and actives are over-represented in it overall.
Test: qHTS screen for small molecules that inhibit ELG1-dependent DNA repair in human embryonic kidney (HEK293T) cells expressing luciferase-tagged ELG1; note: nearly all actives have a fitted effect of over 55% in size
Details: HEK293T ELG1-luciferase reporter, luminescence, 16 h, DNA damage induced by 5-fluorouridine; series mostly up to 46.1 µM
How it was run: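 HEK293T cells expressing luciferase-tagged ELG1 (2,000/well) received 5-Fluorouridine plus compound or DMSO for 16 hr at 37 °C. Luciferase was read by ONE-Glo luminescence after 30 min at room temperature.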
Potency is the fitted concentration of half-maximal effect.

SMILES | Potency
CN(C)S(=O)(=O)c1ccc(C(=O)NCC(C)(C)N2CCOCC2)cc1 | inactive
NS(=O)(=O)c1ccc(NC(=O)COC(=O)c2cc3ccccc3oc2=O)cc1 | inactive
O=[N+]([O-])c1cc(Cl)cc(/C=N/NC(=S)Nc2cc(S(=O)(=O)N3CCOCC3)ccc2Cl)c1O | 20.6 µM (active)
COc1ccc(-c2[nH]nc3c2C(c2ccncc2)C(C#N)=C(N)O3)cc1 (stereo not given) | inactive
CCOc1ccccc1-c1cc(C(=O)N/N=C(\C)c2cccnc2)c2ccccc2n1 | inactive
COc1cccc(NC(=O)CCc2nnc3ccc(N4CCC(C)CC4)nn23)c1 | inactive
Clc1cccc(-c2nc3nc4ccccc4nc3n2Cc2ccco2)c1 | inactive
CC(C)C[C@H](NC(=O)N1CC(=O)Nc2ccccc21)C(=O)N[C@H](Cc1ccccc1)C(=O)O | inactive
CCOc1ccc(-n2c(O)c(/C=N/Nc3nc(C)cc(C)n3)c3ccccc3c2=O)cc1 | 14.6 µM (active)
O=C(N[C@H]1C/C=C\C(c2cccc(F)c2)N(Cc2ccccc2)C(=O)C1)OCC1c2ccccc2-c2ccccc21 (stereo not given in full) | inactive
O=c1[nH]cccc1-c1nc2ccccc2n1Cc1ccc(Cl)cc1 | inactive
O=C(CCc1nc(-c2ccccc2)no1)Nc1cccc(C(=O)NC2CC2)c1 | inactive
CCn1c(=O)c2ccccc2n(CC(=O)N2CCCc3ccccc32)c1=O | inactive
OC(CN=c1sc2ccccc2n1CC(O)COc1ccccc1)COc1ccccc1 (stereo not given) | 20.6 µM (active)
O=C(CCl)Nc1cccc(CP(=O)(c2ccccc2)c2ccccc2)c1 | 14.6 µM (active)
C=CCC[C@H](Cc1ccc(F)cc1)C(=O)OC[C@@H](NC(=O)[C@@H](CC=C)CC(=O)N[C@H](CO)Cc1ccccc1)C(C)(C)C | inactive
O=C(CSc1ncnc2sccc12)NC1CCS(=O)(=O)C1 (stereo not given) | inactive
COc1cc(C(=O)N[C@@H](C)C(=O)NCc2ccco2)cc(OC)c1OC | inactive
NS(=O)(=O)c1cccc(NC(=O)CSc2nc3ccccc3n2-c2ccccc2)c1 | 9.2 µM (active)
CC1CC(C)CN(CCOc2cccc3ccccc23)C1 (stereo not given) | inactive
CSc1ncccc1C(=O)Nc1ccc(C)cn1 | inactive
Cc1ccc(Nc2nnc(SC(C)C(=O)NC3CC3)s2)cc1 (stereo not given) | inactive
CC(C)(O)C#Cc1ccc(CN2CCC(CO)(CCc3ccccc3)CC2)cc1 | inactive
c1ccc2c(c1)OCC(CNc1ncnc3nc[nH]c13)O2 (stereo not given) | inactive
CCC1(c2ccccc2)NC(=O)N(CC(=O)Nc2ccccc2C(=O)NC2CCCC2)C1=O (stereo not given) | inactive

SMILES | Potency
COc1ccccc1NC(=O)C1CCCN(c2cc(C)nc3ncnn23)C1 (stereo not given) | inactive
O=C(COc1ccccc1F)NNC(=O)c1cc(Br)ccc1Cl | inactive
Cc1cc(OCC(=O)NCC(O)c2ccccc2)c2c(C)c(C)c(=O)oc2c1 (stereo not given) | inactive
CC(OC(=O)CCCc1c[nH]c2ccccc12)C(=O)Nc1ccc(S(N)(=O)=O)cc1 (stereo not given) | inactive
O=c1oc(-c2ccccc2NS(=O)(=O)c2ccc(Cl)cc2)nc2ccccc12 | 14.6 µM (active)
Cc1nn(-c2ccccc2)c(C)c1NC(=O)COC(=O)c1cc(Cl)ccc1O | inactive
COc1ccc(-c2cc(C(=O)N(C)CC(=O)Nc3ccccc3Cl)c3ccccc3n2)cc1OC | 2.06 µM (active)
Nc1nc(NCc2ccccc2)n(-c2ccccc2)n1 | inactive
Cc1ccc(Nc2nc(N3CCOCC3)nc(N3CCOCC3)n2)cc1Cl | 0.651 µM (active)
Cc1noc(C)c1C(=O)NCC1COc2ccccc2O1 (stereo not given) | inactive
COc1ccc(NC(=O)c2sc3nc(C)nc(N4CCN(c5ccccn5)CC4)c3c2C)c(OC)c1 | 2.31 µM (active)
CC(C)CCn1c(CN(C)Cc2ccccc2)nc2c1c(=O)n(C)c(=O)n2C | 20.6 µM (active)
Cc1ccc(NC(=O)C2CC2)cc1S(=O)(=O)N1CCOCC1 | inactive
O=C(Nc1ccc(S(=O)(=O)NCC2CCCO2)cc1)c1ccc(F)cc1 (stereo not given) | inactive
CCN(CC)c1ccc(NC(=O)c2ccc(=O)[nH]c2)cc1S(=O)(=O)Nc1ccc(OC)cc1 | inactive
O=C(Nc1cc(Cl)ccc1N1CCOCC1)c1ccc(N2CCCC2=O)cc1 | inactive
CCCN(CC(=O)Nc1ccccc1C)C(=O)c1ccc2[nH]c3c(c2c1)CC(C)CC3 (stereo not given) | 9.2 µM (active)
COC(=O)[C@]1(Cc2ccccc2)N[C@H](CN(C)S(=O)(=O)c2ccc(F)cc2)[C@@H]2C(=O)N(Cc3ccccc3)C(=O)[C@@H]21 | inactive
C=CCn1cc(C(=O)NCc2ccc(Cl)cc2)c(=O)c2cc(S(=O)(=O)N(CC)CC)ccc21 | 8.2 µM (active)
CN1CCN(S(=O)(=O)c2ccc(N3CCN(c4ccccc4O)CC3)c([N+](=O)[O-])c2)CC1 | inactive
COc1cccc(CNC(=O)C(=O)NCCC2CCCCN2S(=O)(=O)c2ccc(C)cc2)c1 (stereo not given) | inactive
Cc1[nH]c2ccccc2c1CCN(Cc1cccs1)C(=S)NC(C)(C)C | inactive
CCCc1cc(=O)[nH]c(SCC(=O)Nc2ccc(C(=O)Nc3ccccc3OC)cc2)n1 | inactive
NC(N)=Nc1nc(-c2ccccc2)c2cc(Cl)ccc2n1 | inactive
Cc1ccc(Cn2cc(C(=O)NN)c(=O)c3ccc(F)cc32)cc1 | inactive

SMILES | Potency
O=C(NCc1ccccc1CN1CCCC1)C1CCN(S(=O)(=O)c2ccc(Cl)cc2)CC1 | inactive
O=C(CCS(=O)(=O)Cc1ccccc1)Nc1ccc2c(c1)OCCO2 | inactive
CNS(=O)(=O)c1ccc(C(=O)NCC(=O)NCCc2ccc3c(c2)OCCO3)cc1 | inactive
CCOC(=O)c1ccc(Nc2cc(C)nc3nc(C)nn23)cc1 | inactive
CCOC(=O)c1cccc(NC(=O)C2CCCN(S(=O)(=O)c3cnc[nH]3)C2)c1 (stereo not given) | inactive
COC(=O)c1ccc2c(=O)n(CCN3CCOCC3)c(SCC(=O)Nc3cccc(OC)c3)nc2c1 | inactive
COCC(C)n1c(SCC(=O)NC2CCCCC2C)nc2ccccc2c1=O (stereo not given) | inactive
COC(=O)Cc1ccc(OC(=O)C2CCN(S(=O)(=O)c3ccc(OC)c(OC)c3)CC2)cc1 | inactive
CC(C)CN(C(=O)COC(=O)c1ccc(Cl)c(N)c1)c1c(N)n(Cc2ccccc2)c(=O)[nH]c1=O | inactive
CC1CN(S(=O)(=O)c2ccc(C(=O)NN3CCN(C)CC3)cc2)CC(C)O1 (stereo not given) | inactive
COc1ccc(-n2c(=O)[nH]c3cc(C(=O)NCCc4ccc(OC)c(OC)c4)ccc3c2=O)c(OC)c1 | inactive
CC(=O)NC12CC3CC(C1)CC(C(=O)N1CCN(S(=O)(=O)c4cccs4)CC1)(C3)C2 | inactive
Cc1ccccc1Nc1nnc(C)c(=O)[nH]1 | inactive
Cn1c(Cc2cccc3ccccc23)nnc1SCC(=O)N1CCN(c2cccc(Cl)c2)CC1 | 18.4 µM (active)
O=C(c1cccc(C(=O)N2CCN(c3ccc(F)cc3)CC2)c1)N1CCN(c2ccc(F)cc2)CC1 | 18.4 µM (active)
CCn1c(O)c(N=NC(=O)c2cccc(S(=O)(=O)N3CCCCC3)c2)c2ccccc21 | 23.1 µM (active)
COc1ccccc1CN1CCN(C(c2ccccc2)c2ccccc2)CC1 | inactive
O=C(c1ccc2nc(N3CCOCC3)sc2c1)N1CCN(c2ccc(Cl)cc2)CC1 | inactive
CCOC(=O)N1CCN(C(=O)c2cc3c(-c4ccc(Cl)cc4)nn(C)c3s2)CC1 | inactive
CCOC(=O)C1CCN(S(=O)(=O)c2c(C)noc2C)CC1 | inactive
O=C(c1cccs1)n1nc(NCc2ccccc2)nc1NCc1ccccc1 | 25.9 µM (active)
CC1CC(C)CN(S(=O)(=O)c2ccc(C(=O)NN3CCOCC3)cc2)C1 (stereo not given) | inactive
Cc1noc(C)c1C(=O)OC(C)C(=O)Nc1ccc2c(c1)OCO2 (stereo not given) | inactive
CCCCN(C(=O)CSCC(=O)Nc1ccc(OC)cc1)c1c(N)n(CCC)c(=O)[nH]c1=O | inactive
O=C(CSc1nc2ccc(Nc3nc(N4CCOCC4)nc(N4CCOCC4)n3)cc2s1)NCc1ccco1 | 2.59 µM (active)

SMILES | Potency
Cn1c(=O)n(C)c2cc(S(=O)(=O)Nc3ccc(F)cc3)ccc21 | inactive
NC(=O)c1cc(-c2cccnc2)nc2ccc(Br)cc12 | inactive
CCN(CC(=O)Nc1ccc2c(c1)OCO2)S(=O)(=O)c1ccccc1 | inactive
O=C(COc1ccc([N+](=O)[O-])cc1Cl)Nc1ccc2[nH]c(=O)[nH]c2c1 | inactive
Cc1oc2c(c1C(=O)N1CCOCC1)C(=O)c1ccccc1C2=O | 4.61 µM (active)
Cc1cc(C)c(S(=O)(=O)NCC(c2ccc3c(c2)OCO3)N2CCOCC2)c(C)c1 (stereo not given) | inactive
COc1ccccc1Oc1ccc(S(=O)(=O)Nc2cccnc2)cc1 | inactive
COc1ccc(OCCNC(=O)c2cc(C3CC3)nc3c2cnn3C(C)C)cc1 | inactive
O=C(Cc1ccccc1Cl)N1CCN(c2ccccn2)CC1 | inactive
O=C(O)C(NS(=O)(=O)c1cccc2nsnc12)c1ccccc1 (stereo not given) | inactive
O=C(c1ccccc1-c1ccccc1)N1CCOCC1 | inactive
N#Cc1cccc(NC(=O)C2CCCN(C(=O)c3ccc(Cl)cc3)C2)c1 (stereo not given) | inactive
COc1cccc(CCNC(=O)c2cccc(NC(=O)C3=C(C)OCCS3)c2)c1 | 20.6 µM (active)
Cc1[nH]c2ccccc2c1C(=O)COC(=O)C(C)C | inactive
COc1ccc(-c2cc(C(F)(F)F)nc(S(C)(=O)=O)n2)cc1OC | 20.6 µM (active)
Cc1ccc(Nc2ccc(C(N)=O)cc2[N+](=O)[O-])cc1 | inactive
COc1ccc2oc(C)c(NC(C)=O)c2c1 | inactive
O=C(Nc1cccc(Cl)c1)C1CCCN(c2cnccn2)C1 (stereo not given) | inactive
O=S1(=O)CCC(NC(=S)SCc2ccccc2Br)C1 (stereo not given) | inactive
Cc1cc(NCc2cccnc2)no1 | inactive
CN(C)C(=O)CCc1ccc2c3c([nH]c2c1)[C@]1(C)[C@@H](C(=O)N2CCCCC2)C[C@H](CC(=O)NCCC2=CCCCC2)C(=O)N1CC3 | inactive
COc1ccc(CC(=O)Nc2c(C(N)=O)oc3ccccc23)cc1 | inactive
COc1ccc(C2=Nn3c(nnc3-c3ccccc3OC)SC2)cc1OC1CCCC1 | 20.6 µM (active)
COc1ccc(/C=C/C(=O)NC(=S)N2CCCC(C(N)=O)C2)cc1 (stereo not given) | inactive
Cc1cc(-c2ccccc2)n2nc(C)c(-c3ccccc3)c2n1 | inactive
